Compound activity from PubChem.
Shown are actives, neighbours in structure and some others; about 22% of the full set was active somewhere.
CHX counter: Cycloheximide Counterscreen for Small Molecule Inhibitors of Shiga Toxin; cell reporter, cycloheximide protein synthesis inhibition counterscreen; max response, %; 300,000 tested, 12% active; AID 2314, 2010; in the data active = max response mostly above about 13%, no sharp cut-off; inactive = mostly below about 14%; also: read at 38.3 µM for the half of the compounds with a filed dose; 0% is about no effect
LmPK inh: qHTS Assay for Inhibitors of Leishmania Mexicana Pyruvate Kinase (LmPK); Q27686; purified LmPK, Kinase-Glo ATP luminescence, 1 h; Potency, µM (highest dose often 57.5 µM), for inactives: at the top dose activity change, negative = inhibition, most hits filed as inhibitors; 290,000 tested, 0.37% active; AID 1721, 2009; also: potency is read from the fitted curve at half-maximal effect; % is scaled to controls: 0 for no effect and ±100 for the full control effect
Target sequence (Q27686 whole entry, looked up): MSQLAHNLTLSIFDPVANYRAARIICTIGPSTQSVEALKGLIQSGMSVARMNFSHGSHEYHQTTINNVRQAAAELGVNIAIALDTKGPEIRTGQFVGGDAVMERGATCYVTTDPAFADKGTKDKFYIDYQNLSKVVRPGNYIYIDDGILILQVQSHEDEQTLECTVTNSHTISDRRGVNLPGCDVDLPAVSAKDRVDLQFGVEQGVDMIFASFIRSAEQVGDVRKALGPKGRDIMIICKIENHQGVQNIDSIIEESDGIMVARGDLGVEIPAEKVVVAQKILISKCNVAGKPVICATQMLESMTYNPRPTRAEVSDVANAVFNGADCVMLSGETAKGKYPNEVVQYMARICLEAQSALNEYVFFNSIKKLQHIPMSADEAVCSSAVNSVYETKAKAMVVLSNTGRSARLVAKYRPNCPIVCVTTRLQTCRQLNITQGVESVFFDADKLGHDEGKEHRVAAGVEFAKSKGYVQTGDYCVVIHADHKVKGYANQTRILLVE
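Kinase-Glo luminescence read after 1 h RT reaction of 0.1 nM LmPK with 0.5 mM PEP and 0.1 mM ADP. Activity scaled between uninhibited and enzyme-free controls.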
Shiga toxin inh: A qHTS for Small Molecule Inhibitors of Shiga Toxin | inhibition, % at 38.7 µM | Vero cells, Shiga toxin protein synthesis inhibition reporter | 290,000 tested, 9.2% active; in the data active = inhibition mostly above about 28%, no sharp cut-off; inactive = mostly below about 43%; also: 0% is about no effect
Pf growth 96h: Primary qHTS for delayed death inhibitors of the malarial parasite plastid, 96 hour incubation. 320,000 tested, 6.9% active. Potency, µM (titrated, usually from 28.7 µM), without a hit: at the highest dose activity change, negative = inhibition, usual class: inhibitors. P. falciparum luciferase reporter growth, 96 h. AID 504834, 2011; also: potency is read from the fitted curve at half-maximal effect; % is scaled to controls: 0 for no effect and ±100 for the full control effect
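Delayed-death screen, second-generation endpoint: infected erythrocytes, 2% hematocrit, 0.05% parasitemia final; 96 hours at 37 C, 5% CO2; luciferase detection reagent; luminescence decrease equals reduced growth.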
Pf growth 48h: Primary qHTS for delayed death inhibitors of the malarial parasite plastid, 48 hour incubation. P. falciparum luciferase growth in erythrocytes, 48 h. Potency, µM (titrated, usually from 28.7 µM), inactives show at the top dose activity change, negative = inhibition, hits mostly inhibitors. 310,000 tested, 5.9% active. AID 504832, 2011; also: potency is read from the fitted curve at half-maximal effect; % is scaled to controls: 0 for no effect and ±100 for the full control effect
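Luciferase-expressing P. falciparum in infected erythrocytes (2% hematocrit, 0.1% parasitemia final) in RPMI 1640/0.5% Albumax were exposed to compound for 48 hours at 37 C, 5% CO2; growth read as luminescence.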
Numbers without * were called inactive; ? = inconclusive; nt = not tested or not shown; [ ] = another dose, or the depositor's remark. Unless noted, calls follow the shape of the dose curve; as a rule, active = well fitted inhibition curve with a large enough effect; inconclusive = small, poorly fitted or top-dose-only effect, or another doubt; inactive = no such curve, though single readings can be large or run the other way.

SMILES	CHX counter	LmPK inh	Shiga toxin inh	Pf growth 96h	Pf growth 48h
O=C(CCc1nnc2ccc(NCc3ccccc3)nn12)NC1CCCCC1	2	-7%	7	12µM*	8%
CCOc1ccc(-c2cc(C(=O)NN)[nH]n2)cc1	43*	-3%	44*	?	12%
CC(C)(C)c1ccc(OC(=O)Cn2c(C(F)(F)F)nc3ccccc32)cc1	0	2%	-13	82%	58%
CCc1ccc(N(CC(=O)NC(C)C)C(=O)CCC(=O)Nc2nccs2)cc1	-7	0%	32	90%	-11%
Cc1ccc(C(=O)OCN2C(=O)c3ccccc3C2=O)c(O)c1	9	3%	-16	-1%	-2%
C/C(Cn1nc([N+](=O)[O-])cc1C)=N\NC(=O)c1ccc(C(C)(C)C)cc1	-3	16%	-7	12%	nt
COc1cccc(NC(=O)CN(C)C(=O)CSc2ccc3c(c2)OCCO3)c1	nt	nt	nt	?	-24%
O=C(c1cccc(Cl)c1)C1CCCN(C(=O)c2ccc3c(c2)OCO3)C1 (stereo not drawn)	-9	-11%	4	?	13%
Cc1cccc2sc(N(CCN3CCOCC3)C(=O)CCS(=O)(=O)c3ccccc3)nc12	nt	nt	nt	3%	6%
CCC(Oc1ccccc1)C(=O)Nc1ccccc1N1CCCCC1 (stereo not drawn)	1	-1%	-6	89%	-11%
C=CCOc1ccc(C(=O)c2ccccc2)c(OCC(=O)NC2(C#N)CCCC2)c1	-2	13%	-3	?	?
COc1ccc(-c2cc(-c3n[nH]c(=S)n3-c3ccccc3Cl)[nH]n2)cc1	-2	-5%	-6	-8%	14%[5.75 µM]
CC(=O)Nc1ccc(N/C=C2/CCCC2=O)cc1	11*	2%	49*	0%	28%
C(=N/Nc1nc(-c2ccccc2)cc(-c2ccccc2)n1)/c1cccnc1	61*	2%	69*	-15%	?
COc1cccc(C(=O)Nc2ccc(NC(=O)C(C)C)nc2)c1	8	-15%	15	26%	17%
COc1ccc(NC(=O)CSc2nnc(-c3ccco3)n2C)cc1	-2	-9%	19	6.6µM*	-19%
CCC(C)C(Nc1ncnc2scc(-c3ccccc3)c12)C(=O)O (stereo not drawn)	-2	-1%	7	0%	-12%
Cc1ccc(/C(O)=C/c2nc3ccccc3oc2=O)cc1	32*	?	68*	-16%	-21%
COc1ccc(/C=N/NC(=S)Nc2ccccc2[N+](=O)[O-])cc1O	60*	-2%	62*	28%	131%
OCC1(Cc2ccc(Cl)cc2)CCN(Cc2ccccc2F)CC1	1	-1%	-10	?	13µM*
CCOc1cc([N+](=O)[O-])cc(/C=N/NC(=O)c2c(-c3ccccc3)noc2C)c1O	12	1%	-7	13µM*	18%
CCOc1ccc(S(=O)(=O)N(CC(=O)NCc2cccnc2)c2ccc(F)cc2)cc1	-6	-2%	-6	32%	-12%
O=C1CC(c2ccco2)=Nc2ccccc2N1	11*	-6%	4	0%[5.75 µM]	20%
CC1Oc2ccccc2N(CC(=O)NC2CC2)C1=O (stereo not drawn)	5	-12%	-11	16%	26%
Cc1nn(CC(=O)NNC(=O)c2ccccc2F)c([N+](=O)[O-])c1Br	-3	1%	-17	9%	12%
SMILES	CHX counter	LmPK inh	Shiga toxin inh	Pf growth 96h	Pf growth 48h
COc1cc(C(=O)Nc2ccc(Cl)c(C(F)(F)F)c2)cc(OC)c1OC	5	-1%	9	-9%	13µM*
c1ccc(Cn2cc(CSc3ccccc3)nn2)cc1	38*	-1%	67*	92%	50%
O=C(NCc1ccccc1Cl)c1nnc(CS(=O)(=O)c2ccccc2)o1	0	-2%	-3	19%	5.2µM*
Brc1ccc2ncnc(Nc3cccc4ccccc34)c2c1	0	9%	12	13µM*	?
CC1(C)CC(=O)c2sc(NC(=O)CN3C(=O)CCC3=O)nc2C1	50*	2%	74*	39%	63%
Cc1cc(Br)ccc1NC(=O)CN(C)Cc1cccs1	28	-2%	48*	3%	?
O=C(NNC(=O)c1ccc(SCC2CCCO2)c([N+](=O)[O-])c1)c1ccc(F)cc1 (stereo not drawn)	2	2%	-11	-7%	43%
COc1ccc(OC2CCN(S(=O)(=O)c3ccc(C(C)=O)cc3)CC2)cc1	5	-1%	5	29%	?
Cc1cc(NC(=O)c2c(C)noc2C)no1	-1	0%	-4	0%	72%
COc1ccc2[nH]c3c(c2c1)CCN1C(=O)N([C@@H](C)C(=O)NC2CCCCC2C)C(=O)[C@]31C (stereo partly drawn)	-1	-6%	4	12µM*	9.3µM*
Cc1cc2nc(C3CCCN(C(=S)Nc4ccccc4C)C3)[nH]c2cc1C (stereo not drawn)	33*	2%	28	28%	24%
CC(=C/c1ccco1)/C=N/NC(=O)CSc1nnc(SCc2ccc(C)cc2)s1	45*	1%	33*	91%	90%
S=c1[nH]nc(-c2cc(-c3ccccc3)n[nH]2)n1/N=C/c1ccccc1	1	-3%	-4	-1%	-12%
Cc1cc(C)c2c(-n3cccc3)c(C(=O)NNS(=O)(=O)c3ccc(Cl)cc3)sc2n1	-1	0%	-12	35%	3%
Cc1ccc(S(=O)(=O)N(C)CCCC(=O)N2CCN(c3ccccn3)CC2)cc1	-2	-1%	16	nt	13µM*
O=C(CSc1ccc(Br)cc1)Nc1ccccc1N1CCOCC1	-1	-1%	-9	?	?
CC(C)CC(=O)NC(=S)Nc1ccc(N2CCCC2)c(Cl)c1	18	2%	57*	?	3.3µM*
COc1ccc(CNCC(O)(c2ccccc2)c2ccccc2)cc1OC	-3	-5%	-5	?	?
O=C(Nc1ccccc1O)c1csc2c1CCCC2	35*	-3%	98*	30%	?
